Experimental data reported in PubChem BioAssay AID1159580 (chemical genetic matrix, 2015).
The whole screen tested about 5,500 compounds, of which about 2,000 (36%) were called active. Not shown: some 18% with an inconclusive outcome. Rule as the data show it: active = normalized growth mostly below about 0.91 (no sharp cut-off); inconclusive = no clear call, values can overlap the other calls; inactive = mostly above about 0.92. This is one part of the list.

Assay: chemical genetic growth profiling, strain panel (AID 1159580);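 also: tested at 20 µM; growth read once vehicle control cultures reached saturation at 30 °C; 1 = growth at the plate median or of vehicle wells; lower values mean less growth of the strain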
Settings: S. cerevisiae deletion strains, growth OD
[1] = locus YAL040C, strain CLN3, hits give low values
[2] = locus YCL061C, strain MRC1 (second series), hits give low values
[3] = locus YDR363W, strain ESC2, hits give low values
[4] = locus YER002W, strain NOP16, hits give low values
[5] = locus YMR307W, strain GAS1, hits give low values
[6] = locus YNL175C, strain NOP13, hits give low values
[7] = locus YNL197C, strain WHI3, hits give low values
[8] = locus YNL224C, strain SQS1, hits give low values
[9] = locus YOR083W, strain WHI5 (second series), hits give low values

Measured: normalized growth

C[C@@](Cc1ccc(O)c(O)c1)(NN)C(=O)O
inactive: [1] 1.01 | [2] 1 | [3] 1.02 | [4] 1.06 | [5] 0.997 | [6] 1.04 | [7] 0.993 | [8] 1.02 | [9] 0.978

C[C@](N)(Cc1ccc(O)cc1)C(=O)O
inactive: locus YAL021C, strain ccr4, hits give low values 1 | locus YAL026C, strain drs2, hits give low values 0.999 | locus YAL030W, strain snc1, hits give low values 0.998 | locus YBL061C, strain skt5, hits give low values 0.993 | locus YBR009C, strain hhf1, hits give low values 0.993 | locus YBR023C, strain chs3, hits give low values 0.996 | locus YBR171W, strain sec66, hits give low values 0.998 | locus YBR231C, strain swc5, hits give low values 1 | locus YBR279W, strain paf1, hits give low values 1 | locus YCL011C, strain gbp2, hits give low values 1 | locus YCL016C, strain dcc1, hits give low values 0.986 | locus YCL061C, strain MRC1, hits give low values 1 | locus YCL069W, strain vba3, hits give low values 0.997 | locus YCR088W, strain abp1, hits give low values 0.99 | locus YDL005C, strain med2, hits give low values 0.989 | locus YDL040C, strain nat1, hits give low values 0.991 | locus YDR001C, strain nth1, hits give low values 0.986 | locus YDR069C, strain doa4, hits give low values 1 | locus YDR137W, strain rgp1, hits give low values 0.991 | locus YDR159W, strain sac3, hits give low values 0.991 | locus YDR195W, strain ref2 0.971 | locus YDR297W, strain sur2, hits give low values 0.996 | locus YDR334W, strain swr1, hits give low values 0.997 | locus YDR335W, strain msn5, hits give low values 0.995 | locus YDR392W, strain spt3, hits give low values 0.923 | locus YEL003W, strain gim4, hits give low values 1 | locus YEL037C, strain rad23, hits give low values 0.999 | locus YEL061C, strain CIN8 (second series), hits give low values 0.992 | locus YER015W, strain faa2, hits give low values 1 | locus YER016W, strain bim1, hits give low values 0.993 | locus YER111C, strain swi4, hits give low values 1 | locus YER155C, strain BEM2 (second series), hits give low values 0.983 | locus YFR010W, strain ubp6, hits give low values 1 | locus YGL167C, strain pmr1, hits give low values 0.994 | locus YGL173C, strain kem1, hits give low values 1.01 | locus YGL227W, strain vid30, hits give low values 0.992 | locus YGL240W, strain doc1, hits give low values 1.01 | locus YGL253W, strain hxk2, hits give low values 0.999 | locus YHR013C, strain ard1, hits give low values 0.954 | locus YHR027C, strain rpn1, hits give low values 0.997 | locus YHR030C, strain SLT2, hits give low values 1.03 | locus YHR079C, strain IRE1, hits give low values 1.04 | locus YHR142W, strain chs7, hits give low values 1.01 | locus YJL092W, strain hpr5, hits give low values 0.998 | locus YJL095W, strain BCK1 (second series), hits give low values 0.997 | locus YJL095W, strain BCK1, hits give low values 1.05 | locus YJL115W, strain asf1, hits give low values 0.99 | locus YJL129C, strain trk1, hits give low values 1.01 | locus YJL154C, strain vps35, hits give low values 1 | locus YJL164C, strain tpk1, hits give low values 0.999 | locus YJL166W, strain qcr8, hits give low values 1 | locus YJL187C, strain SWE1, hits give low values 0.999 | locus YJR066W, strain TOR1, hits give low values 1.01 | locus YKL160W, strain elf1, hits give low values 1.01 | locus YKR026C, strain gcn3, hits give low values 0.98 | locus YKR091W, strain srl3, hits give low values 0.992 | locus YLL001W, strain dnm1, hits give low values 1.01 | locus YLL026W, hits give low values 0.996 | locus YLL041C, strain sdh2, hits give low values 0.997 | locus YLR027C, strain aat2, hits give low values 1 | locus YLR113W, strain HOG1, hits give low values 1.01 | locus YLR221C, strain rsa3, hits give low values 0.997 | locus YLR258W, strain gsy2, hits give low values 0.993 | locus YLR262C, strain YPT6 (second series), hits give low values 1.01 | locus YLR320W, strain mms22, hits give low values 1.01 | locus YLR342W, strain FKS1, hits give low values 0.998 | locus YLR357W, strain rsc2, hits give low values 0.982 | locus YLR370C, strain arc18, hits give low values 1 | locus YLR384C, strain iki3, hits give low values 0.994 | locus YML120C, strain ndi1, hits give low values 1.03 | locus YMR058W, strain fet3, hits give low values 1 | locus YMR125W, strain sto1, hits give low values 0.995 | locus YMR129W, hits give low values 0.986 | locus YMR205C, strain PFK2, hits give low values 0.984 | locus YMR231W, strain pep5, hits give low values 0.999 | locus YNL071W, strain lat1, hits give low values 1.01 | locus YNL183C, strain NPR1, hits give low values 1.02 | locus YNL209W, strain ssb2, hits give low values 1.01 | locus YNL248C, strain rpa49, hits give low values 1.02 | locus YNL322C, strain KRE1 (second series), hits give low values 0.986 | locus YNR049C, strain mso1, hits give low values 0.989 | locus YOR001W, strain rrp6, hits give low values 1 | locus YOR070C, strain gyp1, hits give low values 0.988 | locus YOR080W, strain dia2, hits give low values 0.99 | locus YOR083W, strain WHI5, hits give low values 1.01 | locus YOR106W, strain vam3, hits give low values 1 | locus YOR231W, strain MKK1, hits give low values 1.05 | locus YOR265W, strain rbl2, hits give low values 0.999 | locus YOR270C, strain vph1, hits give low values 1.01 | locus YOR290C, strain snf2, hits give low values 0.926 | locus YPL051W, strain arl3, hits give low values 1.01 | locus YPL078C, strain atp4, hits give low values 1.01 | locus YPL106C, strain sse1, hits give low values 0.993 | locus YPL240C, strain hsp82, hits give low values 1.01 | locus YPL256C, strain CLN2, hits give low values 1.05

COC(=O)C(C)(N)Cc1ccc(O)cc1 (stereo not drawn)
inactive: locus YAL013W, strain DEP1, hits give low values 0.991 | [1] 0.987 | [2] 1.01 | [3] 0.966 | [4] 1.01 | locus YGR078C, strain PAC10, hits give low values 0.976 | [5] 0.974 | locus YNL153C, strain GIM3, hits give low values 1.03 | [6] 0.996 | [7] 0.99 | [8] 0.997 | [9] 1.01 | locus YPL055C, strain LGE1, hits give low values 0.988 | locus YPL241C, strain CIN2, hits give low values 1.01
